Reference: PubChem BioAssay (EPA / NIEHS)
Calls of active or inactive are those of the source. How the source made its calls: active means hit-call score of the fitted dose curve at least 0.9, where 1 is the maximum; inactive means score below 0.9.

Columns and labels:
[1] = read-out: Matrix Metallopeptidase 1 (MMP1), MMP1 (gene 4312); experiment: BSK_BE3C_MMP1: BioMAP Diversity Plus: BE3C Assay for Matrix Metallopeptidase 1 (MMP1) Biomarker Activity (AID 2283024); settings: primary human bronchial epithelial cells; actives raise or lower the signal
Outline: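 ELISA read-out of MMP1 in human lung bronchial epithelial primary cultures, 24 h post-dose; bidirectional curve fit vs DMSO baseline, gain or loss of signal scored.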

[2] = BSK_3C_Vis: BioMAP Diversity Plus: 3C Assay for Morphology Visualization (AID 2283025); settings: primary human endothelial cells (HUVEC);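 further: fitted both ways so gain or loss versus DMSO counts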
Outline: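 HUVEC, 3C system; light microscopy of morphology at 24 h post-dose. Bidirectional fit vs DMSO baseline. Secondary readout, background-control function.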

[3] = read-out: Pselectin, SELP (gene 6403); experiment: BSK_4H_Pselectin: BioMAP Diversity Plus: 4H Assay for Pselectin Biomarker Activity (AID 2283026); settings: primary human endothelial cells (HUVEC); actives raise or lower the signal
Outline: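 HUVEC, 24 h chemical exposure; P-selectin read by ELISA. Bidirectional curve fit vs DMSO baseline; gain or loss of signal scored.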

[4] = BSK_4H_SRB: Viability Assessment in the BioMAP Diversity Plus: 4H Assay (AID 2283027); settings: primary human endothelial cells (HUVEC);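 further: cells exposed to compound for 24 h before staining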
Outline: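 Cytotoxicity readout: sulforhodamine B (0.1%) staining of total protein after 10% TCA fixation, measured at 560 nm in human umbilical vein endothelium at 24 h. DMSO set the baseline; fitting was bidirectional.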

[5] = read-out: Thrombomodulin, THBD (gene 7056); experiment: BSK_3C_Thrombomodulin: BioMAP Diversity Plus: 3C Assay for Thrombomodulin Biomarker Activity (AID 2283029); settings: primary human endothelial cells (HUVEC); actives raise or lower the signal
Outline: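 HUVEC, 3C conditions; compound 24 h; thrombomodulin by ELISA; bidirectional curve fit vs DMSO baseline; parallel SRB total-protein staining for cytotoxicity.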

[6] = read-out: Vascular endothelial growth factor receptor 2 (Homo sapiens) (UniProt P35968); experiment: BSK_4H_VEGFRII: BioMAP Diversity Plus: 4H Assay for Vascular endothelial growth factor receptor 2 (VEGFR2) Biomarker Activity (AID 2283031); settings: primary human endothelial cells (HUVEC); actives raise or lower the signal
Outline: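 VEGFRII levels on human vascular endothelial primary cells were determined by ELISA at 24 hours post-dosing, with gain- or loss-of-signal fitted against DMSO controls.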

[7] = read-out: Human Leukocyte Antigen - DR isotype (HLADR), HLA-DRA (gene 3122); experiment: BSK_BE3C_HLADR: BioMAP Diversity Plus: BE3C Assay for Human Leukocyte Antigen - DR isotype (HLADR) Biomarker Activity (AID 2283032); settings: primary human bronchial epithelial cells; actives raise or lower the signal
Outline: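 Primary human bronchial epithelial cells (BE3C); 24 h chemical exposure; HLA-DR by ELISA; bidirectional curve fit vs DMSO baseline.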

[8] = read-out: Vascular cell adhesion molecule 1 (VCAM1), VCAM1 (gene 7412); experiment: BSK_4H_VCAM1: BioMAP Diversity Plus: 4H Assay for Vascular cell adhesion molecule 1 (VCAM1) Biomarker Activity (AID 2283033); settings: primary human endothelial cells (HUVEC); actives raise or lower the signal;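 further: cell-surface VCAM-1 protein measured by ELISA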
Outline: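 HUVEC, 24 h post-dose; VCAM-1 by ELISA. Bidirectional curve fit vs DMSO baseline. Parallel SRB total-protein stain (0.1% SRB after 10% TCA fixation, 560 nm) for cytotoxicity.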

[9] = read-out: Interferon-gamma inducible Protein 10 (IP10), CXCL10 (gene 3627); experiment: BSK_BE3C_IP10: BioMAP Diversity Plus: BE3C Assay for Interferon-gamma inducible Protein 10 (IP10) Biomarker Activity (AID 2283034); settings: primary human bronchial epithelial cells; actives raise or lower the signal
Outline: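 ELISA readout of IP-10 in BE3C system: primary human bronchial epithelial cells, 24 h post-dosing; bidirectional curve fit vs DMSO baseline.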

[10] = read-out: Monokine induced gamma interferon (MIG), CXCL9 (gene 4283); experiment: BSK_BE3C_MIG: BioMAP Diversity Plus: BE3C Assay for Monokine induced gamma interferon (MIG) Biomarker Activity (AID 2283035); settings: primary human bronchial epithelial cells; actives raise or lower the signal;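 further: MIG protein measured by ELISA in BE3C cultures after 24 h of dosing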
Outline: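 hu bronchial epithelial 1° cells, 24 h cpd; MIG by ELISA; bidirectional fit, DMSO = baseline.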

[11] = read-out: Transforming growth factor beta 1 (TGFb1), TGFB1 (gene 7040); experiment: BSK_BE3C_TGFb1: BioMAP Diversity Plus: BE3C Assay for Transforming growth factor beta 1 (TGFb1) Biomarker Activity (AID 2283036;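 further: TGF-b1 protein level measured by ELISA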); settings: primary human bronchial epithelial cells; actives raise or lower the signal
Outline: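 Read-out: ELISA for TGF-b1 in primary human bronchial epithelial cultures, 24 h post-dose. Bidirectional curve fitting vs DMSO control; gain or loss of signal both scored.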

[12] = read-out: Plasminogen activator inhibitor-1 (PAI1), SERPINE1 (gene 5054); experiment: BSK_BE3C_PAI1: BioMAP Diversity Plus: BE3C Assay for Plasminogen activator inhibitor-1 (PAI1) Biomarker Activity (AID 2283037); settings: primary human bronchial epithelial cells; actives raise or lower the signal
Outline: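 ELISA read-out of PAI-1 from human bronchial epithelial primary cells, 24 h post-dosing; bidirectional curve fit vs DMSO baseline, gain or loss of signal scored.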

[13] = read-out: urokinase plasminogen activator (uPA), PLAU (gene 5328); experiment: BSK_BE3C_uPA: BioMAP Diversity Plus: BE3C Assay for urokinase plasminogen activator (uPA) Biomarker Activity (AID 2283038); settings: primary human bronchial epithelial cells; actives raise or lower the signal;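 further: uPA protein level quantified by ELISA in cell cultures; uPA read one day after compound addition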
Outline: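 Measured by ELISA: uPA from human primary bronchial epithelial cells 24 h after chemical treatment. Values derive from bidirectional curve fitting with DMSO serving as negative control. Total protein by SRB staining in parallel wells flagged overt cytotoxicity.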

[14] = read-out: Urokinase-type plasminogen activator receptor (uPAR), PLAUR (gene 5329); experiment: BSK_BE3C_uPAR: BioMAP Diversity Plus: BE3C Assay for Urokinase-type plasminogen activator receptor (uPAR) Biomarker Activity (AID 2283039); settings: primary human bronchial epithelial cells; actives raise or lower the signal;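 further: uPAR protein level measured by ELISA on the cells; cells exposed to compound for one day before measurement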
Outline: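 ELISA readout of uPAR on human lung primary bronchial epithelial cells, 24 h post-dosing. Bidirectional curve fit relative to DMSO vehicle baseline; gain or loss of signal both scored.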

[15] = read-out: Interleukin-6 (IL6), IL6 (gene 3569); experiment: BSK_CASM3C_IL6: BioMAP Diversity Plus: CASM3C Assay for Interleukin-6 (IL6) Biomarker Activity for (AID 2283040); settings: primary human coronary artery smooth muscle cells; actives raise or lower the signal
[16] = read-out: Tissue plasminogen activator (tPA), PLAT (gene 5327); experiment: BSK_BE3C_tPA: BioMAP Diversity Plus: BE3C Assay for Tissue plasminogen activator (tPA) Biomarker Activity (AID 2283041); settings: primary human bronchial epithelial cells; actives raise or lower the signal;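 further: tPA level quantified by ELISA one day after compound addition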
Outline: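 ELISA read-out of tPA on human primary bronchial epithelial cells, 24 h post-dosing; bidirectional fit vs DMSO negative control/baseline.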

[17] = read-out: Interleukin-8 (IL8), CXCL8 (gene 3576); experiment: BSK_CASM3C_IL8: BioMAP Diversity Plus: CASM3C Assay for Interleukin-8 (IL8) Biomarker Activity (AID 2283042); settings: primary human coronary artery smooth muscle cells; actives raise or lower the signal;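 further: IL-8 protein level quantified by ELISA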
[18] = read-out: Human Leukocyte Antigen - DR isotype (HLADR), HLA-DRA (gene 3122); experiment: BSK_CASM3C_HLADR: BioMAP Diversity Plus: CASM3C Assay for Human Leukocyte Antigen - DR isotype (HLADR) Biomarker Activity (AID 2283043); settings: primary human coronary artery smooth muscle cells; actives raise or lower the signal;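 further: cell-surface HLA-DR protein level quantified by ELISA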
[19] = read-out: Urokinase-type plasminogen activator receptor (uPAR), PLAUR (gene 5329); experiment: BSK_4H_uPAR: BioMAP Diversity Plus: 4H Assay for Urokinase-type plasminogen activator receptor (uPAR) Biomarker Activity (AID 2283030); settings: primary human endothelial cells (HUVEC); actives raise or lower the signal
Outline: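 Chemicals are dosed onto human vascular endothelial primary cells (umbilical vein). After 24 h, uPAR is read by ELISA. Gain or loss of signal is fitted relative to DMSO.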

Measured: outcome

OCc1ccco1
not listed: [19]
inactive: all other assays above

CC(=O)OC(c1ccccc1)C(Cl)(Cl)Cl (configuration not stated)
not listed: [2] | [11]
inactive: all other assays above

CN(C)N=O
not listed: [16] | [19]
inactive: all other assays above

COP(=S)(OC)Oc1ccc(S(=O)(=O)N(C)C)cc1
not listed: [16]
inactive: all other assays above

CCC(=O)C(CC(C)N(C)C)(c1ccccc1)c1ccccc1 (configuration not stated)
not listed: [16] | [19]
inactive: all other assays above
